Records with an inconclusive call do not appear. Calls of active or inactive are those of the source. Rule for the calls: active = hit-call score of the fitted dose curve at least 0.9, where 1 is the maximum; inconclusive = response in the unintended direction; inactive = score below 0.9.
Key:
[1] = target: human Adrenergic, Beta 3 Receptor (Adrb3), ADRB3 (gene 155) (UniProt P13945); test: NVS_GPCR_hAdrb3: NovaScreen (NVS) G Protein-Coupled Receptor Assay for human Adrenergic, Beta 3 Receptor (Adrb3) (AID 2283262)
Outline: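 Membranes from SK-N-MC cells pretreated with isoproterenol and 8-bromo-cAMP were used in a radioligand competitive displacement binding assay. Binding was read by filter-based scintillation counting 1 hour after dosing. Primary screening was in duplicate at 25 uM, with concentration series in follow-up.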

[2] = target: human Adrenergic, Alpha 2c Receptor (Adra2C), ADRA2C (gene 152) (UniProt P18825); test: NVS_GPCR_hAdra2C: NovaScreen (NVS) G Protein-Coupled Receptor Assay for human Adrenergic, Alpha 2c Receptor (Adra2C) (AID 2283259)
Outline: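 Radioligand binding on Sf9-expressed receptor membranes, 1 h after chemical dosing, filter-based scintillation read-out. Loss of binding fitted positively versus DMSO; primary duplicate screen at 25 uM, actives retested in concentration series.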

[3] = target: D(1A) dopamine receptor (Homo sapiens) (UniProt P21728); test: NVS_GPCR_hDRD1: NovaScreen (NVS) G Protein-Coupled Receptor Assay for human Dopamine Receptor D1 (DRD1) (AID 2283269)
Outline: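 Radioligand displacement binding on membranes/protein extracted from HEK293 expressing human D1, cell-free; read 1 h after dosing by filter-based scintillation counting. Primary screen in duplicate at 25 uM, actives followed up in concentration series; signal loss versus DMSO baseline.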

[4] = target: human Adrenergic, Alpha 2A Receptor (Adra2A), ADRA2A (gene 150) (UniProt P08913); test: NVS_GPCR_hAdra2A: NovaScreen (NVS) G Protein-Coupled Receptor Assay for human Adrenergic, Alpha 2A Receptor (Adra2A) (AID 2283257)
Outline: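 Radioligand filter-binding was run on HT29-derived membranes, cell-free, read by scintillation counting 1 h after dosing. Primary screening was in duplicate at 25 uM, with concentration series in follow-up. Loss of signal versus DMSO indicates displacement.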

[5] = target: Muscarinic acetylcholine receptor M1 (Homo sapiens) (UniProt P11229); test: NVS_GPCR_hM1: NovaScreen (NVS) G Protein-Coupled Receptor Assay for human Muscarinic, M1 Receptor (AID 2283270)
Outline: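 Cell-free radioligand displacement using membrane protein extracted from CHO cells, read by filter-based scintillation counting 1 h after dosing. Loss of bound signal fitted versus DMSO; primary screen single concentration 25 uM in duplicate, actives followed by concentration series.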

[6] = target: Muscarinic acetylcholine receptor M3 (Homo sapiens) (UniProt P20309); test: NVS_GPCR_hM3: NovaScreen (NVS) G Protein-Coupled Receptor Assay for human Muscarinic, M3 Receptor (AID 2283272)
Outline: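 Radioligand displacement binding on human M3 receptor in CHO-derived membranes, 1 h incubation, filter-based scintillation counting. Primary screen in duplicate at 25 uM; actives followed up in concentration series; loss of signal versus DMSO.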

[7] = target: Muscarinic acetylcholine receptor M2 (Homo sapiens) (UniProt P08172); test: NVS_GPCR_hM2: NovaScreen (NVS) G Protein-Coupled Receptor Assay for human Muscarinic, M2 Receptor (AID 2283273)
Outline: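 Radioligand displacement on human M2 receptor membranes from CHO cells, 1 h incubation, filtration with scintillation counting. Primary screen in duplicate at 25 uM; actives retested in concentration series; loss of signal fitted versus DMSO.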

[8] = target: human Muscarinic, M4 Receptor, CHRM4 (gene 1132) (UniProt P08173); test: NVS_GPCR_hM4: NovaScreen (NVS) G Protein-Coupled Receptor Assay for human Muscarinic, M4 Receptor (AID 2283274)
Outline: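 Cell-free radioligand displacement using CHO-derived human M4 receptor protein, 1 h after dosing; bound radioactivity by filtration and scintillation counting. Primary screen single 25 uM duplicate, actives followed in concentration series.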

[9] = target: Muscarinic acetylcholine receptor M5 (Homo sapiens) (UniProt P08912); test: NVS_GPCR_hM5: NovaScreen (NVS) G Protein-Coupled Receptor Assay for human Muscarinic, M5 Receptor (AID 2283275)
Outline: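 Radioligand displacement on CHO-derived membrane preparations, 1 h, filter-based scintillation counting. Single-concentration duplicate screen at 25 uM; hits (e.g. 30% inhibition) retested in singleton concentration-response up to 50 uM. Loss of binding fitted versus DMSO.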

[10] = target: human Endothelin Receptor Type B (ETB), EDNRB (gene 1910) (UniProt P24530); test: NVS_GPCR_hETB: NovaScreen (NVS) G Protein-Coupled Receptor Assay for human Endothelin Receptor Type B (ETB) (AID 2283267)
Outline: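 Human astrocytoma cell membranes; radioligand competitive binding read by filter scintillation counting 4 hours after dosing. Single-concentration duplicate screen at 25 uM, then singleton concentration-response up to 50 uM; loss of signal versus DMSO.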

[11] = target: human Adrenergic, Beta 1 Receptor (Adrb1), ADRB1 (gene 153) (UniProt P08588); test: NVS_GPCR_hAdrb1: NovaScreen (NVS) G Protein-Coupled Receptor Assay for human Adrenergic, Beta 1 Receptor (Adrb1) (AID 2283258)
Outline: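 Cell-free radioligand displacement on receptor from human neuroepithelioma cells; 2 h after dosing, filter-based scintillation counting. Primary screen in duplicate at 25 uM, actives retested in concentration series; loss of signal vs DMSO baseline.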

[12] = target: Beta-2 adrenergic receptor (Homo sapiens) (UniProt P07550); test: NVS_GPCR_hAdrb2: NovaScreen (NVS) G Protein-Coupled Receptor Assay for human Adrenergic, Beta 2 Receptor (Adrb2) (AID 2283261)
Outline: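 Filter-based radioligand binding using receptor prepared from CHO cells, 1 h incubation, scintillation counting. Primary screen in duplicate at 25 uM, actives retested in concentration series; loss of binding relative to DMSO.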

[13] = target: human Dopamine Receptor D4.4 (DRD4.4), DRD4 (gene 1815) (UniProt P21917); test: NVS_GPCR_hDRD4.4: NovaScreen (NVS) G Protein-Coupled Receptor Assay for human Dopamine Receptor D4.4 (DRD4.4) (AID 2283264)
Outline: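 Radioligand displacement on human DRD4.4 from CHO-derived membranes, 1 hour incubation, bound counts read by filtration and scintillation. Primary screen in duplicate at 25 uM; actives followed up in concentration series.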

[14] = target: human Endothelin Receptor Type A (ETA), EDNRA (gene 1909) (UniProt P25101); test: NVS_GPCR_hETA: NovaScreen (NVS) G Protein-Coupled Receptor Assay for human Endothelin Receptor Type A (ETA) (AID 2283265)
Outline: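 Cell-free radioligand displacement using SH-SY5Y-derived protein, 3 h incubation, filter-based scintillation counting. Primary screen in duplicate at 25 uM; actives then run in concentration-response up to 50 uM; loss of binding fitted versus DMSO.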

[15] = target: human Histamine 1 Receptor (H1), HRH1 (gene 3269) (UniProt P35367); test: NVS_GPCR_hH1: NovaScreen (NVS) G Protein-Coupled Receptor Assay for human Histamine 1 Receptor (H1) (AID 2283268)
Outline: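 Cell-free radioligand displacement at human H1 receptor, 1 h, filter scintillation counting; primary screen 25 uM in duplicate, hits in concentration series; loss of binding fitted vs DMSO.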

Sequence of D(1A) dopamine receptor (Homo sapiens) (P21728 whole entry, looked up): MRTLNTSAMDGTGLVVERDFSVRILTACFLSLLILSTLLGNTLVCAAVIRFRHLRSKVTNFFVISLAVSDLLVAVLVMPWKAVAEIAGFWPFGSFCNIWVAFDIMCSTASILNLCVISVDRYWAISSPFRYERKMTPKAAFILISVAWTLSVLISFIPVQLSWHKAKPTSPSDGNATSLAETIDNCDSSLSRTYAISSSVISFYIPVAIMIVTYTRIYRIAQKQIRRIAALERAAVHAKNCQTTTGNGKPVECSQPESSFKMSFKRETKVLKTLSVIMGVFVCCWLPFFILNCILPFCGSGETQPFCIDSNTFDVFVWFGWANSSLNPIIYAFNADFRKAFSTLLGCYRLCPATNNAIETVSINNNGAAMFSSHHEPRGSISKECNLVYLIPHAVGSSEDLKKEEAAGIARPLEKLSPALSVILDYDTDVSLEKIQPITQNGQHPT
Sequence of Muscarinic acetylcholine receptor M3 (Homo sapiens) (P20309 whole entry, looked up): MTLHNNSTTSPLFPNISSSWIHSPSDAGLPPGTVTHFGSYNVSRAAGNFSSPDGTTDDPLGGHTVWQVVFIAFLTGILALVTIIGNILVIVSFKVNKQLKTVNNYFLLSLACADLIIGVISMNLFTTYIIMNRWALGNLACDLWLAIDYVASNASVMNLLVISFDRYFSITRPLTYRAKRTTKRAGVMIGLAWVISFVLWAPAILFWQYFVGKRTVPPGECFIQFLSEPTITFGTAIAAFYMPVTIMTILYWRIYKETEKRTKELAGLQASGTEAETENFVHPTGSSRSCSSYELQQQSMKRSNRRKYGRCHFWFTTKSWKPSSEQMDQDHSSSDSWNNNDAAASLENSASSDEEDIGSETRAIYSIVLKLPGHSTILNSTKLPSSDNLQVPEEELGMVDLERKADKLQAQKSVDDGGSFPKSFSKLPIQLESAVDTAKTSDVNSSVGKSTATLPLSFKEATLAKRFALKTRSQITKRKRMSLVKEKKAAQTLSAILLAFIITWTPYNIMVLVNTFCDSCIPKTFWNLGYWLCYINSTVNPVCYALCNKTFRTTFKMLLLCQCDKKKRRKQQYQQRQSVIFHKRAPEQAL
Sequence of human Muscarinic, M4 Receptor, CHRM4 (gene 1132) (P08173 whole entry, looked up): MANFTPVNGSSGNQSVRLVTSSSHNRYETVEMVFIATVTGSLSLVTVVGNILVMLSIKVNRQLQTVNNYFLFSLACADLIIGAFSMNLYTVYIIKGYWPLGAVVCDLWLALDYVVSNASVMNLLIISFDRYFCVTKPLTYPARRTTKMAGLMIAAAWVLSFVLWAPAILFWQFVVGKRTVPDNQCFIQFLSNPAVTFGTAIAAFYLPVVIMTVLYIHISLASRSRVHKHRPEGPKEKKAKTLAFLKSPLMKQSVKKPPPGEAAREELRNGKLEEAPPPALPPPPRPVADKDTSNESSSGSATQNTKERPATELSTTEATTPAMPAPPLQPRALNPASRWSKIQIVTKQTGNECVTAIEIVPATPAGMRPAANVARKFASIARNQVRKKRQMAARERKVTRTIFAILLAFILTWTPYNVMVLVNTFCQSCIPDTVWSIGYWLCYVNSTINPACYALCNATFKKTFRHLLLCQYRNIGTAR
Sequence of human Endothelin Receptor Type B (ETB), EDNRB (gene 1910) (P24530 whole entry, looked up): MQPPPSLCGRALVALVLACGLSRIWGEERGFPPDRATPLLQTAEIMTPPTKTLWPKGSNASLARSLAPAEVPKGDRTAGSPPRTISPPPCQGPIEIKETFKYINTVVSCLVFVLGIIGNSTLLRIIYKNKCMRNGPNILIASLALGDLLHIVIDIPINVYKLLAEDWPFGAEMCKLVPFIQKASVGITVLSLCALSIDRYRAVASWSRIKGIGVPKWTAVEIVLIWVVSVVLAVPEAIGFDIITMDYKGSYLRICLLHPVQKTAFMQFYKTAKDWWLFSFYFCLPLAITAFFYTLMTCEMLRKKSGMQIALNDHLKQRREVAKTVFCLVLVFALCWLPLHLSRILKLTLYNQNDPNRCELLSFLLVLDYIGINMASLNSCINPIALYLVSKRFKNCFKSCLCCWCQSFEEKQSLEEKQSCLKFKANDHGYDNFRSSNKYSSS
Sequence of human Adrenergic, Alpha 2c Receptor (Adra2C), ADRA2C (gene 152) (P18825 whole entry, looked up): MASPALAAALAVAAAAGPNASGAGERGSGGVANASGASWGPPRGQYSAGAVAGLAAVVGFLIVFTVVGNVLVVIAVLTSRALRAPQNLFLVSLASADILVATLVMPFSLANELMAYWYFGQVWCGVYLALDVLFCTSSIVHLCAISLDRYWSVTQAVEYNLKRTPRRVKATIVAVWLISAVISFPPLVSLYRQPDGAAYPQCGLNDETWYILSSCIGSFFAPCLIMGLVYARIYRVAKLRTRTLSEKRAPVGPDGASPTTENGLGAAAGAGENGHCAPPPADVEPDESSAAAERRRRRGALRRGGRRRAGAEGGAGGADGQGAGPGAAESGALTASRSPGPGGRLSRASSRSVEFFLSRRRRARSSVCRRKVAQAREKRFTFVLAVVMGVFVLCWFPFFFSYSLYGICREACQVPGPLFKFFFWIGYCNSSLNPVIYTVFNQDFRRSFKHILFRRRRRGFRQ
Sequence of Muscarinic acetylcholine receptor M2 (Homo sapiens) (P08172 whole entry, looked up): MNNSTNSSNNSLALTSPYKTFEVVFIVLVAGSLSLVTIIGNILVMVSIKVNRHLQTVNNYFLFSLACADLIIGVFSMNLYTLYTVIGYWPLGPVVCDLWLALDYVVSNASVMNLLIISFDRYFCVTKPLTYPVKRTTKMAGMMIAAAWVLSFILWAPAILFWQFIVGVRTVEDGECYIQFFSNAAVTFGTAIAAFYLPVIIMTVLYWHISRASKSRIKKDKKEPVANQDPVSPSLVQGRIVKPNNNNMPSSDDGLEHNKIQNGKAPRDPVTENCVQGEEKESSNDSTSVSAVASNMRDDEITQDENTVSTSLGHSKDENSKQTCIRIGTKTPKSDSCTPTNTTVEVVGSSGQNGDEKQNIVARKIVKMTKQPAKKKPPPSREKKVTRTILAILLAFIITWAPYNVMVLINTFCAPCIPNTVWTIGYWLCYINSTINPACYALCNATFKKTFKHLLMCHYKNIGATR
Sequence of Muscarinic acetylcholine receptor M1 (Homo sapiens) (P11229 whole entry, looked up): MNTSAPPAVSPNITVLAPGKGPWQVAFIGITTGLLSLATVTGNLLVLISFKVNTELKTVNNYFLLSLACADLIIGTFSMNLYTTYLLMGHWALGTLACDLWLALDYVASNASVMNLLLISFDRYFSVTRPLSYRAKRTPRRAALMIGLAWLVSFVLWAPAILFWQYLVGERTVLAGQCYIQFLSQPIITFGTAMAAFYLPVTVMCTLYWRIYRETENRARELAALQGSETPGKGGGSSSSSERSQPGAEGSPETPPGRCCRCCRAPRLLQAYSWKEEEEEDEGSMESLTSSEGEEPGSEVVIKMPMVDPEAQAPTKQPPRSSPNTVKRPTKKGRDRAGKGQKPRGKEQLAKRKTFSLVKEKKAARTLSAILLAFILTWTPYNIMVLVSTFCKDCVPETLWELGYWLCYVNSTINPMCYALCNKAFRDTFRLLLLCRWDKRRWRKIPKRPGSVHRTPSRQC
Sequence of human Adrenergic, Alpha 2A Receptor (Adra2A), ADRA2A (gene 150) (P08913 whole entry, looked up): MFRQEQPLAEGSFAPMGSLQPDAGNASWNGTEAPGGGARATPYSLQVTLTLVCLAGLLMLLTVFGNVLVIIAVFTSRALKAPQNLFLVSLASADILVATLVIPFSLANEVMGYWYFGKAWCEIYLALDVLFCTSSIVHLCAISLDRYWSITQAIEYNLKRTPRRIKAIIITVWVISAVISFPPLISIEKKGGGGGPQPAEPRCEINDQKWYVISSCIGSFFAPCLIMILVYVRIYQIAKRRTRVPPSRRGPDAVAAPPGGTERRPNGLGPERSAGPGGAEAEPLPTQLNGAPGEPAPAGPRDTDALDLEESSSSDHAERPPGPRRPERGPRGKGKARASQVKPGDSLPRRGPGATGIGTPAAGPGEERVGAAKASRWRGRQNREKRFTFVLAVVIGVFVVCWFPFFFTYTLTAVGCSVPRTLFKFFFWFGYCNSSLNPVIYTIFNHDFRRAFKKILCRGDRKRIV
Sequence of Muscarinic acetylcholine receptor M5 (Homo sapiens) (P08912 whole entry, looked up): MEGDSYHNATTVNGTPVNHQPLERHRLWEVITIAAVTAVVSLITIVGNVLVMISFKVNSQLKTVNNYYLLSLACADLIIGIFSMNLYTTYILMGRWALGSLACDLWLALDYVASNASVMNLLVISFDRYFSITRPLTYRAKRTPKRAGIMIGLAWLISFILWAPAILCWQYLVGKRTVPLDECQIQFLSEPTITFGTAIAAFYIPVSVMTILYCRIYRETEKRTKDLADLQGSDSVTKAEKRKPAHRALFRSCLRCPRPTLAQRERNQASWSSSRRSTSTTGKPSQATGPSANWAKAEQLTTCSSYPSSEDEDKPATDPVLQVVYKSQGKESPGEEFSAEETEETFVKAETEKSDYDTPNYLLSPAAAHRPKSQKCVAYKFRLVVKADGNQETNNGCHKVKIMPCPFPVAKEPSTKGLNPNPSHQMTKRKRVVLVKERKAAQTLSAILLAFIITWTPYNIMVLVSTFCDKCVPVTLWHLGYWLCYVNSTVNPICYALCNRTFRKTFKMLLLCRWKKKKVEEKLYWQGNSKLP
Sequence of human Adrenergic, Beta 3 Receptor (Adrb3), ADRB3 (gene 155) (P13945 whole entry, looked up): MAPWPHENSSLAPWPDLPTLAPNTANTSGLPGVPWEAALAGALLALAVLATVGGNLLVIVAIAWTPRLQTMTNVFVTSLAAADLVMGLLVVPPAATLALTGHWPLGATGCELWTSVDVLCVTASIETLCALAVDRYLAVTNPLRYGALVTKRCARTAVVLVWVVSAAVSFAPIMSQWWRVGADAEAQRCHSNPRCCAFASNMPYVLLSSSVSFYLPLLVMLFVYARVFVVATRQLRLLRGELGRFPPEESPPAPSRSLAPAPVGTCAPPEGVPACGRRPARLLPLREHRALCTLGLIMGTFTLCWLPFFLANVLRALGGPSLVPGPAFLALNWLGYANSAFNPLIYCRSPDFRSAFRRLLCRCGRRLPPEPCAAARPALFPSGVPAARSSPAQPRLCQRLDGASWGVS

CC/C(=C\C(=N/O)C(N)=O)C(C)[N+](=O)[O-] (configuration not stated)
outcome [1]: inactive

O=C(OC[C@H]1O[C@@H](OC(=O)c2cc(O)c(O)c(OC(=O)c3cc(O)c(O)c(O)c3)c2)[C@H](OC(=O)c2cc(O)c(O)c(OC(=O)c3cc(O)c(O)c(O)c3)c2)[C@@H](OC(=O)c2cc(O)c(O)c(OC(=O)c3cc(O)c(O)c(O)c3)c2)[C@@H]1OC(=O)c1cc(O)c(O)c(OC(=O)c2cc(O)c(O)c(O)c2)c1)c1cc(O)c(O)c(OC(=O)c2cc(O)c(O)c(O)c2)c1
outcome [2]: inactive
outcome [3]: inactive

CC[C@H]1CC[C@H](NCc2cc3c(cc2OC)[C@H]2C[C@H]2C(=O)N3C)[C@H](c2ccccc2)N1
AC50 [4]: 4.96 µM (active)
AC50 [5]: 1.47 µM (active)
AC50 [6]: 12.3 µM (active)
AC50 [7]: 0.835 µM (active)
AC50 [8]: 2.31 µM (active)
AC50 [9]: 7.73 µM (active)

CCC(C)(C)C(=O)O[C@H]1C[C@@H](C)C=C2C=C[C@H](C)[C@H](CC[C@@H]3C[C@@H](O)CC(=O)O3)[C@H]21
outcome [3]: inactive

O=C(CCCCCCCCc1cccnc1)N1CCC(C=C(c2ccccc2)c2ccccc2)CC1
outcome [10]: inactive
outcome [6]: inactive

CCCCC(CC)COC(=O)CCCCCCCCC(=O)OCC(CC)CCCC (configuration not stated)
outcome [10]: inactive

CCOC(=O)COc1ccc2c(c1)CC(NCC(O)c1cccc(Cl)c1)CC2 (configuration not stated)
AC50 [4]: 7.53 µM (active)
AC50 [11]: 3.33 µM (active)
AC50 [2]: 3.81 µM (active)
AC50 [12]: 0.0827 µM (active)
AC50 [1]: 17.9 µM (active)
AC50 [13]: 22.9 µM (active)
outcome [14]: inactive
AC50 [15]: 20.1 µM (active)
AC50 [3]: 22.9 µM (active)
AC50 [5]: 4.73 µM (active)
AC50 [6]: 3.78 µM (active)
AC50 [7]: 3.68 µM (active)
AC50 [8]: 1.92 µM (active)
AC50 [9]: 3.75 µM (active)

Source: PubChem BioAssay (EPA / NIEHS)
